This passage reports growth results from PubChem BioAssay (NCI).

Molecules are shown by their SMILES. Compounds without any hit were thinned out: in the full panel of roughly 83,000, 20% have a hit.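 Compound tested at a single concentration for 48 hours in 96-well plates; a percent growth value below 10 was scored as active.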 Unmarked numbers belong to inactive results.

The assay concerns BT-549 breast. The assay can be described thus: NCI-60 one-dose screen, 48 h (100 = growth as untreated, 0 = no growth, -100 = all killed). The settings on record: 10 µM unless noted.
With `CN(C)CCCNC(=O)c1cncnc1Nc1ccc2c(ccn2Cc2cccc(F)c2)c1`, the growth was 92.2%. As to `CCOC(=O)/C(=C(/C)NCC(C)C)c1cc(O)c(O)c2c(C)cc(=O)[nH]c12`, the growth is 63%. The figure for `COc1ccc(Nc2ncc(C#N)c(NCCCNC(=O)C3CCC3)n2)cc1` is 70.6%; for `C=C1SC(=Nc2ccccc2Cl)N(C(=O)c2sc3ccccc3c2Cl)C1(C)C` it is 85.2%; for `CN1CC(c2ccc(Br)cc2)C(C(=O)c2ccc(Br)cc2)C12C(=O)Nc1ccccc12` (centres undefined) it is 100%. The figure for `CC(C)Cc1nc(Nc2ccccc2)[nH]c(=O)c1C#N` is 39%; for `CC(C)(C)c1ccc(S(=O)(=O)Oc2ccc(-c3sc4cc(OS(=O)(=O)c5ccc(C(C)(C)C)cc5)ccc4c3C(=O)c3ccc(OCCN4CCCCC4)cc3)cc2)cc1` it is 97.7%. Regarding `Nc1ncccc1O`, the growth was 93.7%.

In the case of `COc1cc(C[C@H]2COc3cc(O)cc(O)c3C2=O)ccc1O`, the growth was 27.8%. The figure for `CCN(CC)C(=O)CC1=C(C)/C(=C/c2[nH]c(-c3ccc[nH]3)cc2OC)N=C1C` is 21.4%.

`COc1ccc(C2CC(c3ccccc3)=NN2C(=O)c2cc(OC)c(OC)c(OC)c2)cc1O` (centres undefined): the growth is 39.7%. For the molecule `C[C@@H]1CN(c2cnc(C(=O)Nc3cc(F)cc4cccnc34)cn2)C[C@H](C)N1`, the growth was 102%. As for `O=C(Nc1cc(Cl)ccc1O)c1ccccc1Nc1ccnc(C(F)(F)F)c1`, the figure is 33.2%. As for `O=c1ccc2ccc(OCCN3CCCCC3)cc2o1`, the figure is 100%.
